Experimental data: PubChem BioAssay AID1159580 (chemical genetic matrix, 2015)
Out of some 5,500 compounds screened, about 2,000 (36%) were called active. Roughly 18% stayed inconclusive and do not appear here. No stated cut-off is given here; in the data, active means normalized growth mostly below about 0.91 (no sharp cut-off); inconclusive means no clear call, values can overlap the other calls; inactive means mostly above about 0.92. Some of the results follow.

Assay: chemical genetic growth profiling, strain panel (AID 1159580);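 further: tested at 20 µM; growth read once vehicle control cultures reached saturation at 30 °C; 1 = growth at the plate median or of vehicle wells; lower values mean less growth of the strain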
Settings: S. cerevisiae deletion strains, growth OD
[1] = locus YAL021C, strain ccr4, hits give low values
[2] = locus YAL026C, strain drs2, hits give low values
[3] = locus YAL030W, strain snc1, hits give low values
[4] = locus YBL061C, strain skt5, hits give low values
[5] = locus YBR009C, strain hhf1, hits give low values
[6] = locus YBR023C, strain chs3, hits give low values
[7] = locus YBR171W, strain sec66, hits give low values
[8] = locus YBR231C, strain swc5, hits give low values
[9] = locus YBR279W, strain paf1, hits give low values
[10] = locus YCL011C, strain gbp2, hits give low values
[11] = locus YCL016C, strain dcc1, hits give low values
[12] = locus YCL061C, strain MRC1, hits give low values
[13] = locus YCL069W, strain vba3, hits give low values
[14] = locus YCR088W, strain abp1, hits give low values
[15] = locus YDL005C, strain med2, hits give low values
[16] = locus YDL040C, strain nat1, hits give low values
[17] = locus YDR001C, strain nth1, hits give low values
[18] = locus YDR069C, strain doa4, hits give low values
[19] = locus YDR137W, strain rgp1, hits give low values
[20] = locus YDR159W, strain sac3, hits give low values
[21] = locus YDR297W, strain sur2, hits give low values
[22] = locus YDR334W, strain swr1, hits give low values
[23] = locus YDR335W, strain msn5, hits give low values
[24] = locus YDR392W, strain spt3, hits give low values
[25] = locus YEL003W, strain gim4, hits give low values
[26] = locus YEL037C, strain rad23, hits give low values
[27] = locus YEL061C, strain CIN8 (second series), hits give low values
[28] = locus YER015W, strain faa2, hits give low values
[29] = locus YER016W, strain bim1, hits give low values
[30] = locus YER111C, strain swi4, hits give low values
[31] = locus YER155C, strain BEM2 (second series), hits give low values
[32] = locus YFR010W, strain ubp6, hits give low values
[33] = locus YGL167C, strain pmr1, hits give low values
[34] = locus YGL173C, strain kem1, hits give low values
[35] = locus YGL227W, strain vid30, hits give low values
[36] = locus YGL240W, strain doc1, hits give low values
[37] = locus YGL253W, strain hxk2, hits give low values
[38] = locus YHR013C, strain ard1, hits give low values
[39] = locus YHR027C, strain rpn1, hits give low values
[40] = locus YHR030C, strain SLT2, hits give low values
[41] = locus YHR079C, strain IRE1, hits give low values
[42] = locus YHR142W, strain chs7, hits give low values
[43] = locus YJL092W, strain hpr5, hits give low values
[44] = locus YJL095W, strain BCK1 (second series), hits give low values
[45] = locus YJL095W, strain BCK1, hits give low values
[46] = locus YJL115W, strain asf1, hits give low values
[47] = locus YJL129C, strain trk1, hits give low values
[48] = locus YJL154C, strain vps35, hits give low values
[49] = locus YJL164C, strain tpk1, hits give low values
[50] = locus YJL166W, strain qcr8, hits give low values
[51] = locus YJR066W, strain TOR1, hits give low values
[52] = locus YKL160W, strain elf1, hits give low values
[53] = locus YKR026C, strain gcn3, hits give low values
[54] = locus YKR091W, strain srl3, hits give low values
[55] = locus YLL001W, strain dnm1, hits give low values
[56] = locus YLL026W, hits give low values
[57] = locus YLL041C, strain sdh2, hits give low values
[58] = locus YLR027C, strain aat2, hits give low values
[59] = locus YLR113W, strain HOG1, hits give low values
[60] = locus YLR221C, strain rsa3, hits give low values
[61] = locus YLR258W, strain gsy2, hits give low values
[62] = locus YLR262C, strain YPT6 (second series), hits give low values
[63] = locus YLR320W, strain mms22, hits give low values
[64] = locus YLR342W, strain FKS1, hits give low values
[65] = locus YLR357W, strain rsc2, hits give low values
[66] = locus YLR370C, strain arc18, hits give low values
[67] = locus YLR384C, strain iki3, hits give low values
[68] = locus YML120C, strain ndi1, hits give low values
[69] = locus YMR058W, strain fet3, hits give low values
[70] = locus YMR125W, strain sto1, hits give low values
[71] = locus YMR129W, hits give low values
[72] = locus YMR205C, strain PFK2, hits give low values
[73] = locus YMR231W, strain pep5, hits give low values
[74] = locus YNL071W, strain lat1, hits give low values
[75] = locus YNL183C, strain NPR1, hits give low values
[76] = locus YNL209W, strain ssb2, hits give low values
[77] = locus YNL248C, strain rpa49, hits give low values
[78] = locus YNL322C, strain KRE1 (second series), hits give low values
[79] = locus YNR049C, strain mso1, hits give low values
[80] = locus YOR001W, strain rrp6, hits give low values
[81] = locus YOR070C, strain gyp1, hits give low values
[82] = locus YOR080W, strain dia2, hits give low values
[83] = locus YOR083W, strain WHI5, hits give low values
[84] = locus YOR106W, strain vam3, hits give low values
[85] = locus YOR231W, strain MKK1, hits give low values
[86] = locus YOR265W, strain rbl2, hits give low values
[87] = locus YOR270C, strain vph1, hits give low values
[88] = locus YOR290C, strain snf2, hits give low values
[89] = locus YPL051W, strain arl3, hits give low values
[90] = locus YPL078C, strain atp4, hits give low values
[91] = locus YPL106C, strain sse1, hits give low values
[92] = locus YPL240C, strain hsp82, hits give low values
[93] = locus YPL256C, strain CLN2, hits give low values

Measured: normalized growth

COc1cc(/C=C/C(=O)/C=C(O)/C=C/c2ccc(O)c(OC)c2)ccc1O
active: [1] 0.0789 | [2] 0.118 | [3] 0.157 | [4] 0.175 | [5] 0.149 | [6] 0.172 | [7] 0.132 | [8] 0.091 | [9] 0.307 | [10] 0.184 | [11] 0.4 | [12] 0.216 | [13] 0.224 | [14] 0.265 | [15] 0.089 | [16] 0.0875 | [17] 0.249 | [18] 0.0822 | [19] 0.149 | [20] 0.112 | locus YDR195W, strain ref2 0.156 | [21] 0.187 | [22] 0.109 | [23] 0.0992 | [24] 0.14 | [25] 0.0989 | [26] 0.155 | [27] 0.243 | [28] 0.119 | [29] 0.396 | [30] 0.094 | [31] 0.242 | [32] 0.187 | [33] 0.177 | [34] 0.107 | [35] 0.507 | [36] 0.399 | [37] 0.224 | [38] 0.178 | [39] 0.0816 | [40] 0.653 | [41] 0.574 | [42] 0.0884 | [43] 0.222 | [44] 0.0924 | [45] 0.546 | [46] 0.313 | [47] 0.108 | [48] 0.251 | [49] 0.143 | [50] 0.0762 | [52] 0.433 | [53] 0.229 | [54] 0.304 | [55] 0.212 | [56] 0.131 | [57] 0.0974 | [58] 0.161 | [59] 0.227 | [60] 0.204 | [61] 0.17 | [62] 0.142 | [63] 0.163 | [64] 0.173 | [65] 0.34 | [66] 0.171 | [67] 0.155 | [68] 0.115 | [69] 0.0838 | [70] 0.16 | [71] 0.276 | [72] 0.134 | [73] 0.134 | [74] 0.269 | [75] 0.761 | [76] 0.0983 | [77] 0.443 | [78] 0.16 | [79] 0.175 | [80] 0.139 | [81] 0.416 | [82] 0.0852 | [83] 0.203 | [84] 0.0922 | [85] 0.575 | [86] 0.159 | [87] 0.115 | [88] 0.101 | [89] 0.118 | [90] 0.182 | [91] 0.251 | [92] 0.294 | [93] 0.494
inactive: [51] 0.828

COc1cc(O)c(C(=O)/C=C/c2ccc(O)c(OC)c2)c(OC)c1
active: [2] 0.896 | [24] 0.532 | [25] 0.82 | [31] 0.83 | [32] 0.899 | [37] 0.877 | [49] 0.889 | [69] 0.812 | [74] 0.877
inactive: [1] 0.948 | [3] 0.972 | [4] 0.983 | [5] 0.948 | [6] 0.979 | [7] 0.971 | [8] 0.951 | [9] 0.989 | [10] 0.947 | [11] 0.981 | [12] 0.984 | [13] 0.972 | [14] 0.976 | [15] 0.976 | [16] 0.975 | [17] 0.98 | [18] 0.907 | [19] 0.947 | [20] 0.941 | locus YDR195W, strain ref2 0.972 | [21] 0.975 | [22] 0.936 | [23] 0.973 | [26] 0.949 | [27] 0.977 | [28] 0.973 | [29] 0.981 | [30] 0.965 | [33] 0.975 | [34] 0.962 | [35] 0.987 | [36] 0.928 | [38] 0.902 | [39] 0.965 | [40] 0.96 | [41] 0.973 | [42] 0.923 | [43] 0.961 | [44] 0.979 | [45] 0.982 | [46] 0.969 | [47] 0.965 | [48] 0.987 | [50] 0.94 | locus YJL187C, strain SWE1, hits give low values 0.979 | [51] 0.926 | [52] 0.968 | [53] 0.977 | [54] 0.985 | [55] 0.984 | [56] 0.972 | [57] 0.961 | [58] 0.928 | [59] 0.967 | [60] 0.908 | [61] 0.961 | [62] 0.884 | [63] 0.947 | [64] 0.961 | [65] 0.983 | [66] 0.977 | [67] 0.992 | [68] 0.975 | [70] 0.899 | [71] 0.981 | [72] 0.988 | [73] 0.942 | [75] 0.955 | [76] 0.986 | [77] 0.906 | [78] 0.985 | [79] 0.977 | [80] 0.922 | [81] 0.962 | [82] 0.986 | [83] 0.98 | [84] 0.896 | [85] 0.967 | [86] 0.965 | [87] 0.845 | [88] 0.939 | [89] 0.928 | [90] 0.972 | [91] 0.911 | [92] 0.976 | [93] 0.928
